In PubChem BioAssay (EPA / NIEHS):
“And” between values parts separate entries of the source, which are not always exact repeats. Equal entries are not always repeated. The source made the active and inactive calls. The calls were made as follows: active = hit-call score of the fitted dose curve at least 0.9, where 1 is the maximum; inactive = score below 0.9.

read-out: not listed separately; experiment: BSK_CASM3C_SRB: Viability Assessment in the BioMAP Diversity Plus: CASM3C Assay (AID 2283050); settings: primary human coronary artery smooth muscle cells;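 also: total protein by SRB staining as cytotoxicity measure in parallel cultures; cells exposed to compound for 24 h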

| Structure (SMILES) | outcome | AC50 |
| --- | --- | --- |
| CCOS(=O)(=O)OCC | inactive | – |
| c1nc[nH]n1 | inactive | – |
| CC(Cc1ccc(OCC(=O)O)cc1)NCC(O)c1csc(C(F)(F)F)n1 (stereo not drawn) | inactive | – |
| CCOP(=S)(NC(C)C)Oc1ccccc1C(=O)OC(C)C (stereo not drawn) | inactive | – |
| Nc1ccc2ccccc2c1 | inactive | – |
| CCOP(=S)(OCC)SCn1nnc2ccccc2c1=O | inactive | – |
| CCNc1nc(Cl)nc(NC(C)(C)C)n1 | inactive | – |
| O=[N+]([O-])c1ccc(Cl)c(Cl)c1 | inactive | – |
| COCCOCCO | inactive | – |
| CN(C)C(=O)Cl | inactive | – |
| Cc1c([N+](=O)[O-])cc2c(c1[N+](=O)[O-])C(C)(C)CC2(C)C | inactive | – |
| Cc1ccc([N+](=O)[O-])cc1C | inactive | – |
| CCN(CC)c1ccccc1 | inactive | – |
| ClC(Cl)=C(c1ccc(Cl)cc1)c1ccccc1Cl | – | 28.2 µM (active) |
| CCOc1ccc(C(C)(C)COCc2cccc(Oc3ccccc3)c2)cc1 | inactive | – |
| COP(=O)(CCC(=O)NCO)OC | inactive | – |
| CC(Cl)CN(C)C (stereo not drawn) | inactive | – |
| OCC1CO1 (stereo not drawn) | inactive | – |
| Cc1ccc(O)cc1C | inactive | – |
| C=CC(=O)OCC(F)(F)C(F)F | – | 39.8 µM (active) and 43.6 µM (active) |
| c1cc2c3c(cccc3c1)CC2 | inactive | – |
| Nc1ccc(Cl)cc1 | inactive | – |
| CC(C)(C)OOC(C)(C)C | inactive | – |
| CC(C)(C)c1ccccc1OP(=O)(Oc1ccccc1)Oc1ccccc1 | – | 5.23 µM (active) |
| Cc1cccc(N)c1 | inactive | – |
| O=P1(N(CCCl)CCCl)NCCCO1 (stereo not drawn) | inactive | – |
| O=S(=O)(F)C(F)(F)C(F)(F)C(F)(F)C(F)(F)C(F)(F)C(F)(F)C(F)(F)C(F)(F)F | inactive | – |

read-out: Thrombomodulin, THBD (gene 7056); experiment: BSK_CASM3C_Thrombomodulin: BioMAP Diversity Plus: CASM3C Assay for Thrombomodulin Biomarker Activity (AID 2283051); settings: primary human coronary artery smooth muscle cells; actives raise or lower the signal;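 also: thrombomodulin protein level measured by ELISA 24 h after dosing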

| Structure (SMILES) | outcome | AC50 |
| --- | --- | --- |
| CCOS(=O)(=O)OCC | inactive | – |
| c1nc[nH]n1 | inactive | – |
| CC(Cc1ccc(OCC(=O)O)cc1)NCC(O)c1csc(C(F)(F)F)n1 (stereo not drawn) | inactive | – |
| CCOP(=S)(NC(C)C)Oc1ccccc1C(=O)OC(C)C (stereo not drawn) | inactive | – |
| Nc1ccc2ccccc2c1 | – | 12.5 µM (active) |
| CCOP(=S)(OCC)SCn1nnc2ccccc2c1=O | inactive | – |
| CCNc1nc(Cl)nc(NC(C)(C)C)n1 | inactive | – |
| O=[N+]([O-])c1ccc(Cl)c(Cl)c1 | inactive | – |
| COCCOCCO | inactive | – |
| CN(C)C(=O)Cl | inactive | – |
| Cc1c([N+](=O)[O-])cc2c(c1[N+](=O)[O-])C(C)(C)CC2(C)C | – | 7.74 µM (active) |
| Cc1ccc([N+](=O)[O-])cc1C | inactive | – |
| CCN(CC)c1ccccc1 | inactive | – |
| ClC(Cl)=C(c1ccc(Cl)cc1)c1ccccc1Cl | inactive | – |
| CCOc1ccc(C(C)(C)COCc2cccc(Oc3ccccc3)c2)cc1 | – | 10.7 µM (active) |
| COP(=O)(CCC(=O)NCO)OC | inactive | – |
| CCOP(=S)(Oc1ccc([N+](=O)[O-])cc1)c1ccccc1 (stereo not drawn) | – | 12.9 µM (active) |
| CC(Cl)CN(C)C (stereo not drawn) | inactive | – |
| OCC1CO1 (stereo not drawn) | inactive | – |
| Cc1ccc(O)cc1C | inactive | – |
| C=CC(=O)OCC(F)(F)C(F)F | – | 37.3 µM (active) and 24.9 µM (active) |
| c1cc2c3c(cccc3c1)CC2 | inactive | – |
| Nc1ccc(Cl)cc1 | inactive | – |
| CC(C)(C)OOC(C)(C)C | inactive | – |
| CC(C)(C)c1ccccc1OP(=O)(Oc1ccccc1)Oc1ccccc1 | – | 11.7 µM (active) |
| Cc1cccc(N)c1 | inactive | – |
| O=P1(N(CCCl)CCCl)NCCCO1 (stereo not drawn) | inactive | – |
| O=S(=O)(F)C(F)(F)C(F)(F)C(F)(F)C(F)(F)C(F)(F)C(F)(F)C(F)(F)C(F)(F)F | inactive | – |

read-out: Tissue Factor, F3 (gene 2152); experiment: BSK_CASM3C_TissueFactor: BioMAP Diversity Plus: CASM3C Assay for Tissue Factor Biomarker Activity (AID 2283052); settings: primary human coronary artery smooth muscle cells; actives raise or lower the signal;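 also: cell surface tissue factor protein level read by ELISA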

| Structure (SMILES) | outcome | AC50 |
| --- | --- | --- |
| CCOS(=O)(=O)OCC | inactive | – |
| c1nc[nH]n1 | inactive | – |
| CC(Cc1ccc(OCC(=O)O)cc1)NCC(O)c1csc(C(F)(F)F)n1 (stereo not drawn) | inactive | – |
| CCOP(=S)(NC(C)C)Oc1ccccc1C(=O)OC(C)C (stereo not drawn) | inactive | – |
| Nc1ccc2ccccc2c1 | inactive | – |
| CCOP(=S)(OCC)SCn1nnc2ccccc2c1=O | inactive | – |
| CCNc1nc(Cl)nc(NC(C)(C)C)n1 | inactive | – |
| O=[N+]([O-])c1ccc(Cl)c(Cl)c1 | inactive | – |
| COCCOCCO | inactive | – |
| CN(C)C(=O)Cl | inactive | – |
| Cc1c([N+](=O)[O-])cc2c(c1[N+](=O)[O-])C(C)(C)CC2(C)C | inactive | – |
| Cc1ccc([N+](=O)[O-])cc1C | inactive | – |
| CCN(CC)c1ccccc1 | inactive | – |
| ClC(Cl)=C(c1ccc(Cl)cc1)c1ccccc1Cl | – | 24 µM (active) |
| CCOc1ccc(C(C)(C)COCc2cccc(Oc3ccccc3)c2)cc1 | inactive | – |
| COP(=O)(CCC(=O)NCO)OC | inactive | – |
| CCOP(=S)(Oc1ccc([N+](=O)[O-])cc1)c1ccccc1 (stereo not drawn) | inactive | – |
| CC(Cl)CN(C)C (stereo not drawn) | inactive | – |
| OCC1CO1 (stereo not drawn) | inactive | – |
| Cc1ccc(O)cc1C | inactive | – |
| C=CC(=O)OCC(F)(F)C(F)F | inactive | – |
| c1cc2c3c(cccc3c1)CC2 | inactive | – |
| Nc1ccc(Cl)cc1 | inactive | – |
| CC(C)(C)OOC(C)(C)C | inactive | – |
| CC(C)(C)c1ccccc1OP(=O)(Oc1ccccc1)Oc1ccccc1 | inactive | – |
| Cc1cccc(N)c1 | inactive | – |
| O=P1(N(CCCl)CCCl)NCCCO1 (stereo not drawn) | inactive | – |
| O=S(=O)(F)C(F)(F)C(F)(F)C(F)(F)C(F)(F)C(F)(F)C(F)(F)C(F)(F)C(F)(F)F | inactive | – |
